Experimental data published in the supplement of paper PMC6555819.

How the values were obtained:
Experiment in all cases: PBM binding z-score (relative to random genomic background probes); higher = stronger binding; sequences stand for … in GC…GCGATTGACAGCGTAGAATGAAGG
[1] = tested on: RARb homodimer (NR concentration 270 nM)
Outline: (§1)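 The probes on custom Agilent 4×180K protein-binding microarrays were double-stranded, with 34-nt variable regions bearing direct-repeat seeds, single-nucleotide variants, half-site ablations and random human genomic background sequences. Incubation lasted 1 h with ligand-free nuclear receptor dimers in PBS pH 7.4, 2% milk, 0.02% Triton X-100, 1 mM DTT, 0.2 mg/mL BSA and 0.4 mg/ml salmon testes DNA. Antibodies against each partner (one per run) detected bound dimers, and fluorescence scans were regression-normalized. Binding z-scores take the random background probes as reference.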

[2] = tested on: RARg:RXRa (NR concentration 270 nM, RXRa partner concentration 90 nM)
Outline: as §1

[3] = tested on: RARg homodimer (NR concentration 270 nM)
Outline: as §1

[4] = tested on: RXRa DBDmut IVT, anti-RXR (DBD mutation: RXRa K156A/R161A, NR concentration 90 nM)
Outline: as §1

[5] = tested on: RXRa homodimer (NR concentration 180 nM)
Outline: as §1

[6] = tested on: THRa:RXRa (NR concentration 90 nM, RXRa partner concentration 90 nM)
Outline: as §1

[7] = tested on: THRa homodimer (NR concentration 90 nM)
Outline: as §1

[8] = tested on: VDR homodimer (NR concentration 270 nM)
Outline: as §1

Sequence	PBM binding z-score [1]	PBM binding z-score [2]	PBM binding z-score [3]	PBM binding z-score [4]	PBM binding z-score [5]	PBM binding z-score [6]	PBM binding z-score [7]	PBM binding z-score [8]
ACTCTTAGTTGAGACGAGGGCAACCGATAGGTTG	1.14	0.56	0.695	0.403	0.46	2.59	0.356	0.844
AGTCAAAGTTCAGGACGAGGTAACGAAAAGCACG	2.94	4.74	4.62	2.71	3.34	3.75	1.77	2.11
AGAACGTGGGCACGCTGAGTTGATAGCAGAGTAG	-0.561	-0.224	-0.0604	-0.279	-0.0635	-0.485	-0.747	-0.131
CCTACTGGGCCATCAGGTCATTGTTATCAACGTT	2.4	1.8	1.75	0.592	0.877	3.26	3.28	1.99
CCTTACGGGTCACTCCAGCTTATAGCATCGGAGT	2.64	4.1	4.22	1.69	3.9	2.22	-0.158	0.747
TCGAGTAGGTTACCAATGGGGCATTTAGCTTTCT	0.597	1.09	0.384	0.219	0.324	-0.0531	-0.844	-0.414
CAGCCTAGGTCAGGGCCGGTATAGGAGGAACGTT	2.41	3.04	3.86	-0.785	1.56	1.88	0.2	-0.454
